# Measurements published in PubChem BioAssay.
# The source made the active and inactive calls. Unless noted, no rule for the calls is given here.
# Legend:
# [1] = system: Wnt5a (protein binding on small-molecule microarray); assay: Wnt5a binders on small-molecule microarray, primary screen, biophysical, 635/667 nm fluorescence (AID 1142); details: 635 nm fluorescence, higher = more signal;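 also: fluorescence read at 667 nm with signal to noise per printed feature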
# [2] = cell viability in Huh7 cells, primary screen, cytotoxicity control for HCV replication inhibitor project, CellTiter-Glo luminescence, basal, 48 h (AID 1143); details: Huh7 HCV replicon, higher = more signal, called active from +8 up or from −8 down;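 also: Huh7 hepatoma cells carrying a hepatitis C replication reporter with no stimulus; test concentration not given here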
# [3] = P. aeruginosa biofilm formation inhibitors, primary screen, PAO1 strain, BacTiter-Glo luminescence, LB-PBS (AID 1144); details: 12 h, higher = more signal
# [4] = CREB reporter modulators without forskolin, primary screen, cell-based, PC12, CRE-LacZ reporter, unstimulated (AID 1145); details: no forskolin, luminescence, 4.5 h, higher = more signal, called active from +8 up or from −8 down
# [5] = CREB reporter modulators under forskolin, primary screen, cell-based, PC12, CRE-LacZ reporter, forskolin-stimulated (AID 1146); details: luminescence, 4.5 h, higher = more signal, called active from +8 up or from −8 down;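 also: PC12 cells with 6xCRE LacZ reporter stimulated by forskolin 10 µM; beta-galactosidase reporter signal reflecting CREB driven transcription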
# [6] = target: Streptavidin (Streptomyces avidinii) (UniProt P22629); assay: streptavidin binders on small-molecule microarray, primary screen, artefact control for SMM compound annotation, biophysical, 635/667 nm fluorescence (AID 1147); details: streptavidin binding, higher = more signal;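 also: signal reflects streptavidin binding to arrayed compounds as a control protein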
# [7] = small-molecule binders of probe aInhba, primary screen, biochemical, small-molecule microarray, 635/667 nm fluorescence (AID 1148); details: higher = more signal;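 also: score merges 667nm spot fluorescence with signal-to-noise for antibody binding to printed compounds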
# [8] = target: Torsin-1A (Homo sapiens) (UniProt O14656); assay: torsin A binders from cell lysate, primary screen, small-molecule microarray, wild-type, 635/667 nm (AID 1149); details: COS7 hTOR1A-WT lysate, 635 nm fluorescence, higher = more signal
# [9] = target: Torsin-1A (Homo sapiens) (UniProt O14656); assay: small-molecule binders of mutant TOR1A in lysate, primary screen, cell lysate, small-molecule microarray, COS7 lysate, 635/667 nm fluorescence (AID 1150); details: COS7 hTOR1A mutant lysate, 635 nm fluorescence, higher = more signal;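 also: score pools 667 nm emission and signal to noise measuring lysate protein binding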
# [10] = system: Sonic hedgehog protein (Shh); assay: small-molecule binders of Shh protein, primary screen, biochemical, small-molecule microarray, 635/667 nm fluorescence (AID 1151); details: small-molecule microarray binding, 635 nm fluorescence; higher = more signal;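 also: Shh protein binding to compounds spotted on small-molecule microarray slides; score combines spot fluorescence intensity with signal-to-noise across triplicate slides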
# [11] = E. coli DRC41 culture turbidity changes, primary screen, E. coli filamentation inducer project, strain DRC41, OD650, 48 h (AID 1152);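 also: E. coli MC1000 strain DRC41 lacking acrAB efflux pump and sulA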; details: E. coli DRC41 (acrAB sulA), higher = more signal, called active from +8 up or from −8 down
# [12] = small-molecule binders of probe aLefty1, primary screen, biochemical, small-molecule microarray, 635/667 nm fluorescence (AID 1153); details: higher = more signal;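 also: score merges spot fluorescence with signal-to-noise ratio from the scanned slide images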
# [13] = PSAC antagonists in infected red cells, primary screen, cell-based, P. falciparum Indochina, OD700, 1 h (AID 1154); details: P. falciparum Indochina infected RBC osmotic lysis, higher = more signal, called active from +8 up or from −8 down
# [14] = PSAC antagonists in infected red cells, primary screen, cell-based, P. falciparum Indochina, OD700, 2 h (AID 1155);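 also: lysis reports solute entry through the parasite surface anion channel PSAC; channel blockers reduce lysis of infected cells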; details: P. falciparum Indochina infected erythrocytes, osmotic lysis OD700; higher = more signal, called active from +8 up or from −8 down
# [15] = osmotic lysis modulators in infected erythrocytes, primary screen, PSAC antagonist project, cell-based, P. falciparum Indochina, OD700, 3 h (AID 1156); details: higher = more signal, called active from +8 up or from −8 down
# [16] = PSAC antagonists in infected red cells, primary screen, cell-based, P. falciparum Indochina, OD700, 18 h (AID 1157); details: P. falciparum Indochina infected erythrocytes, osmotic lysis OD700, 18 h; higher = more signal, called active from +8 up or from −8 down
# [17] = modulators of S6 phosphorylation in cells, primary screen, cell-based, A549, cytoblot, luminescence, serum-stimulated (AID 1158); details: A549 phospho-S6 cytoblot, 5 h, higher = more signal;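 also: serum-stimulated A549 lung adenocarcinoma cells; signal is phosphorylated S6 detected by cytoblot immunostaining with HRP secondary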
# [18] = target: NADPH oxidase 2 (Homo sapiens) (UniProt P04839); assay: NOX2-dependent H2O2 signal modulators, primary screen, NOX inhibitor project, cell-based, HEK293-NOX2, PMA-stimulated, Amplex Red fluorescence (AID 1159); details: 45 min, higher = more signal, called active from +8 up or from −8 down; also: test concentration not given here
# [19] = target: NADPH oxidase 4 (Homo sapiens) (UniProt Q9NPH5); assay: NOX4-dependent H2O2 signal modulators, primary screen, NOX inhibitor project, cell-based, HEK293-NOX4, tetracycline-induced, Amplex Red fluorescence (AID 1160); details: 45 min, higher = more signal, called active from +8 up or from −8 down
# [20] = target: NADPH oxidase 5 (Homo sapiens) (UniProt Q96PH1); assay: NOX5-dependent H2O2 signal modulators, primary screen, NOX inhibitor project, cell-based, HEK293-NOX5, Amplex Red fluorescence (AID 1161); details: HEK293-NOX5, ionomycin, 45 min, higher = more signal
# NADPH oxidase 5 (Homo sapiens), sequence (Q96PH1 whole entry, looked up): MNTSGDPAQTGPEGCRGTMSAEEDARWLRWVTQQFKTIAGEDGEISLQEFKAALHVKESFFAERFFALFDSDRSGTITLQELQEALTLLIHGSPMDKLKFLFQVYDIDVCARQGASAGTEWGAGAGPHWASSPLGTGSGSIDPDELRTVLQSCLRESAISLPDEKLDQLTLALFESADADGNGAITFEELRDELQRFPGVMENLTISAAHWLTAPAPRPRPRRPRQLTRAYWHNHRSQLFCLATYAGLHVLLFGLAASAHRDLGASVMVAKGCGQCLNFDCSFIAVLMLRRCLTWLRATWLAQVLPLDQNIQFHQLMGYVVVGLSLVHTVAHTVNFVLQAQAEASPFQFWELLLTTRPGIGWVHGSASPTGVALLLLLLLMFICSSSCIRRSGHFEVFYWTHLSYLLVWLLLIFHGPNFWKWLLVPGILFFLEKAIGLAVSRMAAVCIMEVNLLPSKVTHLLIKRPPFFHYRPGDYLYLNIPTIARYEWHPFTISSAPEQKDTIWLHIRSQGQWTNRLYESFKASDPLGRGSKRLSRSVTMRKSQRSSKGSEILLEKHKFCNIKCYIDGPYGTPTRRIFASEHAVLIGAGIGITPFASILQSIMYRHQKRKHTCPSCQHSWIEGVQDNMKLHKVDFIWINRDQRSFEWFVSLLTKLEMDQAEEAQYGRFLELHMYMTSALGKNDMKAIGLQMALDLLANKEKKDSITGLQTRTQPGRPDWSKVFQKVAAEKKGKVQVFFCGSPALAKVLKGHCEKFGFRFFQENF
# NADPH oxidase 4 (Homo sapiens), sequence (Q9NPH5 whole entry, looked up): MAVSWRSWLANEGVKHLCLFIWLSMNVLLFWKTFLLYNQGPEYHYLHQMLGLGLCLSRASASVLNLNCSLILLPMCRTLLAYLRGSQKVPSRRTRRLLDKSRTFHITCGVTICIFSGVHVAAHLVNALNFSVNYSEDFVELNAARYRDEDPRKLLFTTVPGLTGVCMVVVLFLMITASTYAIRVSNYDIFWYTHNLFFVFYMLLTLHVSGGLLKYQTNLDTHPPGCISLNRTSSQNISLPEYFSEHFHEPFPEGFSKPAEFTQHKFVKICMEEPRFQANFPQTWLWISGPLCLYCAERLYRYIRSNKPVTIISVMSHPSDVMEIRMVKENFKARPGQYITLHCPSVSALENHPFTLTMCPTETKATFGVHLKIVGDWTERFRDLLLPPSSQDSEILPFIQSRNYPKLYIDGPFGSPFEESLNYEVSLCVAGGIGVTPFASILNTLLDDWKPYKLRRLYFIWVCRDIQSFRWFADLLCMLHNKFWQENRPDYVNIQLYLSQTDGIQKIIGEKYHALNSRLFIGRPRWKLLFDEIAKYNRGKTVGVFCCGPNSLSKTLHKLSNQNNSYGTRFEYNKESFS
# NADPH oxidase 2 (Homo sapiens), sequence (P04839 whole entry, looked up): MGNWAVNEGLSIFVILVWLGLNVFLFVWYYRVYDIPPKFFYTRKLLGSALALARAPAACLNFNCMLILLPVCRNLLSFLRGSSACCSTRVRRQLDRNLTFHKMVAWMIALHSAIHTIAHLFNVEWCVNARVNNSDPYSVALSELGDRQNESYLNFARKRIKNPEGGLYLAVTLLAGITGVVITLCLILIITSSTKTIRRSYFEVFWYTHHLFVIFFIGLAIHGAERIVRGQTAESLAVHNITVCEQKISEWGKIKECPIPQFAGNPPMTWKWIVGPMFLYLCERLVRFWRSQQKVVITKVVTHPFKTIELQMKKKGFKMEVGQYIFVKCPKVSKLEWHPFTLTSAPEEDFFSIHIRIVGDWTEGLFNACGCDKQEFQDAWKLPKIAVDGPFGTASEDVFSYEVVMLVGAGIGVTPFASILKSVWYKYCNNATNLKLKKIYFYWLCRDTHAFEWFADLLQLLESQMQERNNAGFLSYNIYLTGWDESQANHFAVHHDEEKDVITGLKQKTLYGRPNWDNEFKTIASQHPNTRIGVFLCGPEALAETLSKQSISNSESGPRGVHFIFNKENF
# Torsin-1A (Homo sapiens), sequence (O14656 whole entry, looked up): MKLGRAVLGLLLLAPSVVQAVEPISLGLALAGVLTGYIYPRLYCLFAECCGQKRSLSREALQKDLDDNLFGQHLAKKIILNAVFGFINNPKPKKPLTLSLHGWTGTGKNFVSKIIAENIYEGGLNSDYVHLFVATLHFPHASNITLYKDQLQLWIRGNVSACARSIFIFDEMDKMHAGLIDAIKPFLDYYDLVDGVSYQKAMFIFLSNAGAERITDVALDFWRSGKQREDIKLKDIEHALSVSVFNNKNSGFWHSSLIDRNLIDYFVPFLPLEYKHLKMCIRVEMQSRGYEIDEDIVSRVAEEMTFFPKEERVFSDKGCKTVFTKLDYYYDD
# Streptavidin (Streptomyces avidinii), sequence (P22629 whole entry, looked up): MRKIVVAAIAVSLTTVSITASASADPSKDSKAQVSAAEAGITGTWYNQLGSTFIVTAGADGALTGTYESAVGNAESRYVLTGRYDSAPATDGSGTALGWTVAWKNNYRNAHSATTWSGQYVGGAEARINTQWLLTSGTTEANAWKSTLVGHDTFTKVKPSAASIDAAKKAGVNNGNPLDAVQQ
Compound,composite z-score [1],z-score [2],z-score [3],z-score [4],z-score [5],composite z-score [6],composite z-score [7],composite z-score [8],composite z-score [9],composite z-score [10],z-score [11],composite z-score [12],z-score [13],z-score [14],z-score [15],z-score [16],z-score [17],z-score [18],z-score [19],z-score [20]
COc1ccc([Si](C)(C)[C@H]2[C@H](CCO)O[C@@]3(C(=O)N(Cc4cccc(N5C(=O)c6ccccc6Oc6ccccc65)c4)c4ccccc43)[C@@H]2C)cc1,0.0511,-6.96 (inactive),-0.365 (inactive),0.716 (inactive),-1.1 (inactive),0.4,-0.05,-0.412,-0.54,0.734,0.253 (inactive),0.119,2.63 (inactive),2.78 (inactive),0.979 (inactive),1.6 (inactive),0.87,-1.93 (inactive),2.27 (inactive),1.1
C=C(COC)/C(=C/C[C@@H](OC(C)=O)c1ccccc1OCCO)c1cnc2ccccc2c1,0.3,-2.52 (inactive),0.514 (inactive),8.98 (active),0.879 (inactive),0.219,-0.0087,2.53,2.34,2.29,-0.146 (inactive),0.267,28.1 (active),14.2 (active),1.56 (inactive),1.71 (inactive),0.413,-1.22 (inactive),-1.04 (inactive),-0.792
COCCCN1C(=O)[C@@]2(c3ccc([N+](=O)[O-])cc3)CC(=O)N(CC34CC5CC(CC(C5)C3)C4)[C@@H]2c2ccc(CO)cc21,-0.15,-0.636 (inactive),-0.453 (inactive),-1.32 (inactive),-0.556 (inactive),0.135,-0.138,-0.323,-0.0458,0.791,0.172 (inactive),-0.298,-0.409 (inactive),0.28 (inactive),1.48 (inactive),0.0583 (inactive),0.261,0.307 (inactive),0.183 (inactive),0.482
CN(C)CCCC[C@@H]1NC(=O)[C@@H]2C[C@H](C(=O)NCCCCCN)[C@H](c3cccc(OCCO)c3)N2C1=O,0.132,-0.716 (inactive),-0.241 (inactive),-0.118 (inactive),-0.469 (inactive),0.909,-0.101,0.433,0.0162,1.58,2.96 (inactive),0.25,1.11 (inactive),-0.469 (inactive),-1.52 (inactive),-2.07 (inactive),2.77,0.635 (inactive),0.585 (inactive),1.57
CCCC[C@H]1OB(O)C[C@H]2C1=C(COc1ccccc1)C[C@H]1C(=O)C=CC(=O)[C@H]12,0.119,-0.578 (inactive),-0.327 (inactive),6.38 (inactive),2.07 (inactive),0.0073,-0.158,0.372,0.274,1.38,1.55 (inactive),-0.134,1.49 (inactive),0.0962 (inactive),0.129 (inactive),0.134 (inactive),-0.0871,-0.429 (inactive),-1.48 (inactive),-5.03
COCC(=C=CC[C@H](O)c1ccccc1OCCO)C[C@H](O)COCc1ccccc1,1.16,-0.729 (inactive),1.27 (inactive),5.1 (inactive),0.497 (inactive),0.259,0.0541,1.29,1.13,1.73,-0.186 (inactive),0.131,9.07 (active),1.07 (inactive),0.287 (inactive),0.896 (inactive),-0.408,0.0204 (inactive),-1.22 (inactive),-1.92
COc1cc(C(O)C2C=CC3C(=O)N(c4ccccc4)C(=O)C3N2Nc2ccccc2F)cc(OC)c1OC (stereo not given),0.36,-1.73 (inactive),0.0706 (inactive),1.61 (inactive),1.05 (inactive),0.135,0.177,0.0422,0.8,0.429,-1.19 (inactive),0.149,5.94 (inactive),1.25 (inactive),-0.276 (inactive),0.462 (inactive),-1.01,-1.67 (inactive),-4.07 (inactive),-3.16
C=C(COC)C(=O)CC[C@@H](OC(=O)c1ccccc1-c1ccccc1C(=O)O)c1ccc(OCCO)cc1,0.238,-0.043 (inactive),-0.147 (inactive),0.727 (inactive),1.36 (inactive),-0.986,0.0018,-0.0281,1.15,1.86,-0.172 (inactive),0.712,10.8 (active),0.971 (inactive),0.489 (inactive),0.381 (inactive),-0.528,0.849 (inactive),-0.245 (inactive),-1.32
